# From PubChem
# RTF Ca sens inh: cardiac RTF calcium sensitivity inhibitors, primary screen, biochemical, IANBD-TnC fluorescence, EC70 calcium; IANBD-labeled cardiac RTF, Ca2+ fluorescence; inhibition, % at 7.15 µM; hit rate 0.12% among 340,000; AID 493244, 2011;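 active means inhibition above the mean inhibition of all tested compounds plus 3 SD, cut at about 17% in these data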;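 further: assay run at fixed EC70 calcium of 1.6 mM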
# Myeloid diff MLP: induction of myeloid progenitor differentiation, primary screen, cell-based, flow cytometry, MLPCN library. ER-HoxA9 myeloid progenitors, lysozyme-GFP differentiation. AID 624256, 2012. calls only at 10 µM. hit rate 1% among 360,000;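 active means normalized GFP-positive differentiation at or above the plate's own cutoff, the solvent-only control mean plus 3 SD; inconclusive means no clear call, values can overlap the other calls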;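 further: cells exposed to compound for four days before flow analysis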
# CRFBP-R2 block: antagonists of CRF-BP/CRF-R2 complex, primary screen, cell-based, HEK293, calcium dye fluorescence, uHTS; inhibition, % at 11.8 µM; hit rate 0.59% among 350,000; AID 588475, 2011; CRF-induced calcium fluorescence;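 active means inhibition of the ligand-induced calcium signal above about 50% at the single tested concentration, limit read from the data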
# CRFR2-BP ag: agonists of CRF-BP/CRF-R2 complex, primary screen, cell-based, HEK293, calcium dye fluorescence, uHTS. hit rate 0.46% among 350,000. CRF-binding protein / CRF receptor 2 complex (human). AID 588473, 2011. calcium dye fluorescence (FLIPR); percent of saturating CRF peptide response. activation, % at 13.2 µM;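 active means activation of at least 50%, plus an integration ratio under a set limit after plate pattern correction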;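 further: plate controls were neutral control wells without compound for no effect and CRF at EC100 for full effect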
# cardiac RTF act: cardiac RTF calcium sensitivity activators, primary screen, biochemical, IANBD-TnC fluorescence, EC20 calcium; Troponin I, cardiac muscle (Homo sapiens) + Troponin T, cardiac muscle (Homo sapiens) + …; IANBD-labeled TnC RTF fluorescence at EC20 calcium; 0% EC20 calcium, 100% full calcium; activation, % at 7.2 µM; hit rate 0.24% among 340,000;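 active means activation above the mean over all tested compounds plus 3 SD, cut at about 30% in these data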;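 further: rise in fluorescence read as greater calcium sensitivity of cardiac thin filaments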
# Myeloid diff: inducers of myeloid progenitor differentiation, confirmation, cell-based, GFP/Mac1 flow cytometry, cherry pick 01; shares compounds with Myeloid diff MLP; ER-HoxA9 myeloid progenitors, GFP/Mac1 double-positive flow; calls only; hit rate 2% among 2,300;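 active means share of green or green-and-red cells above 9 and 9% in run 1 or 4 and 3% in run 2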
# GFP autofluor: flagged as fluorescent in myeloid differentiation counter-screen. shares compounds with Myeloid diff MLP. ER-HoxA9 myeloid progenitors, no estrogen, GFP autofluorescence flow cytometry; vehicle wells 0%, positive control 100%. fluorescence response, % (test concentration not listed). hit rate 7.4% among 2,300. AID 651707;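 active means over 5% cells positive for green fluorescent reporter, or over 2% positive for both it and APC stain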;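 further: range taken on the double positive population between DMSO and positive control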
# Active calls of the source: *; i = inactive; ? = inconclusive; · = no result shown; + = active, no number. Hits are enriched below; roughly 2.2% of the tested compounds scored in any of these assays.
SMILES,RTF Ca sens inh,Myeloid diff MLP,CRFBP-R2 block,CRFR2-BP ag,cardiac RTF act,Myeloid diff,GFP autofluor
COc1ccc(N2CCN(c3ccc(N4C(=O)COCC4=O)cc3[N+](=O)[O-])CC2)cc1,2.4,i,-8.8,0.1,0.9,i,0.2
Oc1cccc(Nc2nc(O)c(/C=C3\C=Nc4ccccc43)s2)c1,-55.0,+,-26.0,15.3,27.1,i,0.0
COc1ccccc1N1CCN(C(=O)CCNS(=O)(=O)c2cc(Br)cnc2N)CC1,-3.1,?,9.1,-1.1,0.5,·,·
CC(Oc1ccc(Br)cc1)C(=O)Nc1nc(-c2ccccn2)cs1 (stereo not drawn),0.5,+,-18.8,-7.0,-3.2,i,0.0
CC1=C(C(=O)O)N2C(=O)C(NC(=O)c3nn(C)c(C)c3Cl)C2SC1 (stereo not drawn),-12.5,i,4.6,-0.4,9.8,i,0.0
CCOC(=O)c1c(NC(=O)c2nn(CC)cc2Br)c(C#N)cn1-c1ccccc1,-6.4,+,30.9,-2.2,-1.7,+,0.0
O=C(CSc1nc2ccc(Cl)cc2[nH]1)c1c[nH]c2ccccc12,-4.8,i,-13.8,-1.4,3.4,·,·
COc1cc(C2CC(=O)Nc3cc(C)c(C)cc32)cc(OC)c1OC (stereo not drawn),-2.7,+,12.7,-1.7,5.1,i,2.1
Cc1ccc(-n2ncc(-c3nnc(SCC(=O)NC4CCCC4)o3)c2N)cc1C,-2.3,i,20.3,-1.1,-2.8,i,0.5
CC(C)=CCC/C(C)=C/CNC(=O)C[C@H]1C[C@H](C(=O)N2CCCCC2)[C@@]2(C)c3[nH]c4ccc(Cl)cc4c3CCN2C1=O,-3.0,+,38.1,-3.4,-3.8,i,0.0
COc1cccc(CNC(=O)CN2C(=O)COc3ccc(S(=O)(=O)N4CCC(C)CC4)cc32)c1,-3.4,i,3.8,0.4,0.4,·,·
COc1ccc(-c2cc(NC=O)c3ncc(-c4cccc(C(F)(F)F)c4)n3c2)c(OC)c1,·,+,·,·,·,i,0.5
COc1ccccc1N1CCN(C(=O)C(C)NC(=O)c2ccco2)CC1 (stereo not drawn),-1.5,i,3.6,-0.2,-3.2,·,·
Cc1ccc(S(=O)(=O)CCC(=O)Nc2nc(-c3ccccn3)cs2)cc1,1.9,+,-15.0,0.1,1.5,i,1.1
Cc1cccc(-n2c(N)c(-c3nc4ccccc4n3C)c3nc4ccccc4nc32)c1,-7.6,i,-103.1,37.4,4.3,·,·
c1ccc(CNc2nc(-c3cccs3)nc3ccccc23)nc1,-16.4,i,-12.8,-0.6,3.7,i,1.5
Cc1cccc(Sc2ccc([N+](=O)[O-])cn2)c1,-24.9,i,47.3,-0.1,0.6,·,·
COc1ccc([C@@H]2[C@@H]3C(=O)N(C(C)(C)C)C(=O)[C@@H]3[C@]3(C)C(=O)N(c4ccc(C)cc4)C(=O)N23)cc1,-2.5,i,-9.4,-0.1,1.1,·,·
Cn1c(C(=O)O)c(CC(=O)N2CCC(Cc3ccccc3)CC2)c2ccccc21,-8.6,i,7.7,-0.8,-5.0,·,·
CCCCCCN1CCN(C2CN(Cc3cn(Cc4ccc(C)cc4)nn3)S(=O)(=O)C2)CC1 (stereo not drawn),·,i,·,·,·,i,0.0
Cc1ccc(-n2nnnc2CNC(=O)C2CC(=O)N(c3ccc(F)cc3)C2)cc1C (stereo not drawn),0.8,i,-1.9,0.4,1.9,·,·
CC(C)(C)c1ccc(C(=O)NNC(=O)CCC(=O)Nc2ccccc2)cc1,-3.8,+,-15.0,2.9,4.5,i,0.0
COc1ccc(C(CNC(=O)COc2ccccc2C#N)N2CCOCC2)cc1 (stereo not drawn),-9.9,+,-11.9,1.9,-0.8,i,0.0
CCN(CC)CCOC(=O)c1ccc(N/C=C(/C#N)c2nc(-c3ccc(OC)c(OC)c3)cs2)cc1,-6.3,i,-9.0,-3.0,-3.6,i,0.0
S=C(NCCC(c1ccccc1)c1ccccc1)Nc1cccc(Cl)c1,1.0,i,-58.3,3.1,-0.9,·,·
SMILES,RTF Ca sens inh,Myeloid diff MLP,CRFBP-R2 block,CRFR2-BP ag,cardiac RTF act,Myeloid diff,GFP autofluor
N#C/C(=C\c1ccc(-c2ccc(F)cc2)o1)C(=O)Nc1nc(-c2cccs2)cs1,-2.0,i,-19.9,10.3,16.5,·,·
O=C(NCC1CC1)c1cccc2c1C(=O)c1ccc(N3CCCC3)cc1S2(=O)=O,-38.5,i,-5.9,23.3,18.3,·,·
CCc1ccccc1NC(=O)C1C2C=CC(O2)C1C(=O)O (stereo not drawn),-11.5,i,-1.7,0.0,12.0,·,·
O=C(N/N=C/c1ccc[nH]1)c1ccc(COc2cccc3cccnc23)cc1,0.7,+,-13.4,-2.7,3.3,i,0.5
CN(CC(=O)N/N=C/c1ccc(F)cc1)S(=O)(=O)c1ccccc1,·,i,8.0,-2.3,·,·,·
C=CCn1c(NCCc2ccccc2)nc2c1c(=O)n(C)c(=O)n2C,-1.4,i,8.7,7.2,2.4,·,·
COc1ccc(-c2cc(=O)oc3c(C)c(OCC(=O)N(C)C)ccc23)cc1,-9.8,+,3.3,-1.5,1.3,i,0.0
CCOC(=O)C1=CCN(S(=O)(=O)c2ccc(F)cc2)C1c1cccc(F)c1 (stereo not drawn),·,i,·,·,·,·,·
O=C(CN1CCN(c2ncccn2)CC1)Nc1ccccc1-n1cccc1,-5.9,+,32.5,-0.3,0.9,i,0.0
Cc1nc(C(=O)Nc2cccc(Cl)c2)nn1-c1cc(OC(C)C)c(Cl)cc1Cl,-5.8,+,-23.0,-0.5,-2.7,i,0.0
CC(=Nc1ccccc1C)C1=C(O)CSC1=O,0.1,+,-16.6,-1.5,3.9,i,0.4
COc1ncnc2c1ncn2CCCN[C@H](C)c1cccc2ccccc12,·,i,-3.3,0.1,·,·,·
CC(C)(C)CC(C)(C)NCC(O)COc1c(F)cc(Br)cc1F (stereo not drawn),-1.1,+,-55.4,1.8,-1.2,i,0.0
CC(=O)NN1C(=O)c2ccc3c4c(ccc(c24)C1=O)C(=O)N(NC(C)=O)C3=O,-4.9,+,-1.9,0.8,-1.8,i,0.0
